# From PubChem BioAssay AID588343 (Broad Institute, 2011)
# Hit rate of the full screen: of about 1,200 compounds, about 650 (54%) were called active. Inconclusive results (about 5%) are left out.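 Rule for the calls: active = signal-lowering curve whose fitted half-maximal concentration is at or below ten times the top valid dose tested; inconclusive = flat curve with 30 to 70% inhibition, or poor fit; inactive = signal increase, flat within 30%, or potency beyond limit.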 So high a share suggests a set chosen from earlier hits. The list is a sample of the results. Results with a measured potency or affinity are listed apart.
# Experiment: inhibitors of LMP1-driven NF-kB reporter, dose response, cell-based, HEK293, luciferase, cherry-pick (AID 588343);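 note: 0% = median of neutral control wells and -100% = MG132 positive control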
# Settings: HEK293 LMP1 TES2 NF-kB luciferase reporter, 16 h; series mostly up to 35 µM; activity change, negative = inhibition: at the top concentration
row,Structure (SMILES),"activity change, negative = inhibition"
1,O=[N+]([O-])c1ccc(/C=N/Nc2cc(Cl)nc(-c3ccccc3)n2)cc1,42.9% (inactive)
2,COC(=O)C1=C(C)N(c2cc(C)cc(C)c2)/C(=C/c2ccc(O)cc2)C1=O,-5.12% (inactive)
3,COC(=O)c1ccc(/C=C(/NC(=O)c2ccccc2)C(=O)N2CCOCC2)cc1,10.5% (inactive)
4,CC[C@H]1OC(=O)[C@H](C)[C@@H](O[C@H]2C[C@@](C)(OC)[C@@H](O)[C@H](C)O2)[C@H](C)[C@@H](O[C@@H]2O[C@H](C)C[C@H](N(C)C)[C@H]2O)[C@](C)(O)C[C@@H](C)C(=NOCOCCOC)[C@H](C)[C@@H](O)[C@]1(C)O,0.266% (inactive)
5,Cc1nnc(NC(=O)CSc2nnc(Cc3cccn3C)n2CCc2ccccc2)s1,3.74% (inactive)
6,Cc1ccnc(SCCn2c(N3CCN(c4ccccc4)CC3)nc3c2c(=O)[nH]c(=O)n3C)n1,-12.6% (inactive)
7,CSc1nc(N)nc(SCC(=O)C23CC4CC(CC(C4)C2)C3)c1C#N,20.8% (inactive)
8,O=C(O)/C=C/c1ccc(Cn2ccnc2)cc1,-7.19% (inactive)
9,CC(C(=O)N=Nc1c(O)[nH]c2ccccc12)n1cnc2ccccc2c1=O (centres undefined),-8.31% (inactive)
10,Oc1[nH]c2ccccc2c1N=Nc1c(F)c(F)c(Cl)c(F)c1F,23.3% (inactive)
11,O=C(CCc1ccccc1Cl)N1CCN(S(=O)(=O)c2ccccc2)CC1,-13.7% (inactive)
12,COc1ccc(-c2cnc(NCc3cc4c(cc3[N+](=O)[O-])OCO4)n2C)cc1,-18.9% (inactive)
13,COC(=O)C(NS(=O)(=O)c1ccc(N2CCCC2=O)cc1)c1ccccc1 (centres undefined),-4.56% (inactive)
14,CC(C)c1nnc(NC(=O)c2ccc(N3C(=O)CCC3=O)cc2)s1,9.82% (inactive)
15,Cn1nc(-c2ccc(N3CCOCC3)c(NS(=O)(=O)c3ccccc3)c2)c2ccccc2c1=O,-2.5% (inactive)
16,COc1ccc(OC)c2c1sc(=NC(=O)c1ccco1)n2C,6.54% (inactive)
17,CCCCCC(=O)N1C[C@@H](O)[C@H](n2cc(C3CC3)nn2)C[C@@H]1c1ccc(C)cc1,6.25% (inactive)
18,CN1C(=O)C(CC(=O)NC2CCCCC2)SC1=Nc1ccccc1 (centres undefined),2.02% (inactive)
19,CCCc1cc(=O)[nH]c(SCC(=O)NC2CCCCC2)n1,0.752% (inactive)
20,COc1ccc(S(=O)(=O)NC(CC(=O)NCc2ccco2)C(C)C)cc1 (centres undefined),-10.8% (inactive)
21,COc1ccc(C(=O)CSc2nnc(Cc3ccccc3)o2)cc1,-7.07% (inactive)
22,CCOCCCn1cnc2c3cc(F)ccc3n(C)c2c1=O,13.7% (inactive)
23,CCOC(=O)N1CCC(n2c(=S)[nH]c3ccccc3c2=O)CC1,9.29% (inactive)
24,COc1cc(Cl)cc(C(c2c(C(=O)O)[nH]c3ccccc23)c2c(C(=O)O)[nH]c3ccccc23)c1O,-3.69% (inactive)
25,COc1ccc(CCNC(=O)CSC(=O)c2ccccc2)cc1OC,12.9% (inactive)
26,COc1ccc(CCNC(=O)CSc2ccsc2[N+](=O)[O-])cc1OC,1.89% (inactive)

row,Structure (SMILES),"activity change, negative = inhibition"
1,O=C(c1noc2c1CCCC2)N1CCCCC1,10.1% (inactive)
2,COc1cc(/C=C(\C#N)c2ccccn2)ccc1OCc1ccccc1Cl,2.29% (inactive)
3,CCOC(=O)c1ccc(NC(=O)CSc2nc(N3CCOCC3)nc(N3CCOCC3)n2)cc1,82.1% (inactive)
4,Cn1cc(S(=O)(=O)N2CCN(C(=O)c3ccco3)CC2)c(=O)n(C)c1=O,7.15% (inactive)
5,COCCN1Cc2cccc(C(=O)N3CCN(c4cc(C)ccc4C)CC3)c2C1=O,-8.16% (inactive)
6,O=C(c1cccs1)N1CC=C(c2ccccc2)CC1,3.11% (inactive)
7,O=C(c1ccco1)N1CCN(S(=O)(=O)/C=C/c2ccccc2)CC1,-6.52% (inactive)
8,CCN(CC(=O)Nc1ccc(NC(C)=O)cc1)C(=O)c1cccnc1Sc1ccc(C)c(C)c1,-7.7% (inactive)
9,CCOC(=O)c1ccc(NC(=S)N2CCSC2c2ccc(OC)cc2)cc1 (centres undefined),6.65% (inactive)
10,COC(=O)C1=C(C)NC(C)=C(C(=O)OCC(C)C)C1c1ccccc1[N+](=O)[O-] (centres undefined),18.9% (inactive)
11,O=C(O)C1CC(=O)N(c2ccc(Br)cc2)C1 (centres undefined),-4.39% (inactive)
12,CCCC(C)NC(C)C(=O)NC1CCCC1 (centres undefined),-5.6% (inactive)
13,CCCCCCNC(=O)O[C@]12C[C@@H](C(=O)OC)[C@@H](C(=O)OC)C[C@@]1(O)CN(S(=O)(=O)c1ccc(C)cc1)C2,-2.65% (inactive)
14,Cc1nc(N)nc(SCc2ccc([N+](=O)[O-])cc2)c1N,-1.43% (inactive)
15,Brc1cccc(-c2cnco2)c1,10.1% (inactive)
16,CC(C)NCC(O)COc1cccc2ccccc12 (centres undefined),-3.16% (inactive)
17,Cc1ccc(NC(=S)NCc2cccs2)cc1,-5.01% (inactive)
18,Cc1ccc(CCNC(=O)Cc2ccc(NC3=NC4CS(=O)(=O)CC4S3)cc2)cc1 (centres undefined),-1.43% (inactive)
19,CC1=CC(=NOC(=O)/C=C/c2ccccc2)C=C(C)C1=O,6.6% (inactive)
20,CCC(=O)OC1c2ccccc2C(=O)N1Cc1ccccc1 (centres undefined),-7.48% (inactive)
21,O=C1CC(c2ccccc2)Oc2ccccc21 (centres undefined),3.68% (inactive)
22,COc1ccccc1C1(CC(=O)O)CCOC(C)(C)C1 (centres undefined),-4.13% (inactive)
23,O=C(Cn1cc(CNC(=O)C2CCCCC2)nn1)Nc1cc(C(F)(F)F)ccc1Cl,-8.87% (inactive)
24,COC(=O)c1[nH]c2ccc(C)cc2c1NC(=O)NC1CCCCC1,23.4% (inactive)
25,Cn1cc(CC(=O)NCCCN2CCCC2)c2ccccc21,6.09% (inactive)
26,O=C(NCCCN1CCCCC1)c1ccc2c(c1)NC(=O)c1ccccc1S2,37.7% (inactive)

row,Structure (SMILES),"activity change, negative = inhibition"
1,CCCNC(=O)N1CCN(S(=O)(=O)c2ccc(C)c(C)c2)CC1,-10.3% (inactive)
2,COc1ccc(S(=O)(=O)N2CCC(C(=O)NC3CC3)CC2)cc1OC,-3.85% (inactive)
3,O=C(O)c1ccc(-n2cncn2)c([N+](=O)[O-])c1,15% (inactive)
4,O=S(=O)(N/N=C/c1ccccc1F)c1ccccc1,-3.49% (inactive)
5,CCSc1nc2ccc(OC)cc2cc1C#N,10.6% (inactive)
6,O=[N+]([O-])c1cc(/C=N\O)ccc1Oc1ccc(F)cc1,9.78% (inactive)
7,CCOC(=O)c1sc2nc(C)nc(NCc3ccccc3)c2c1C,32.4% (inactive)
8,Cn1c(=O)c2ncn(CC(=O)O)c2n(C)c1=O,-11.1% (inactive)
9,COc1ccc(C(Nc2ccccn2)c2oc(CO)cc(=O)c2O)cc1 (centres undefined),-2.04% (inactive)
10,Cc1ccc2c(c1)N(CC(=O)N1CCCC1)C(=O)c1cccnc1O2,2.23% (inactive)
11,O=C(NCc1ccccc1Cl)C1CCCN1S(=O)(=O)c1ccc(F)cc1 (centres undefined),-9.02% (inactive)
12,COc1ccc(S(=O)(=O)N2CCN(CC(=O)Nc3ccc(C)c(F)c3)CC2)cc1,-3.25% (inactive)
13,N=C1S/C(=C\c2ccccc2)C(=O)N1c1ccc(F)cc1,-6.59% (inactive)
14,O=C1c2ccccc2C(Nc2cccnc2)N1Cc1ccccc1 (centres undefined),-7.37% (inactive)
15,Cc1ccc(C2=C/C(=C\c3cccnc3)C(=O)O2)cc1,-11.9% (inactive)
16,CC1S/C(=C(\C#N)C(=O)NCc2ccco2)N(Cc2ccco2)C1=O (centres undefined),-4.58% (inactive)
17,COc1ccc(NC(=O)C2CCCN(S(=O)(=O)c3cccc4nonc34)C2)c(OC)c1 (centres undefined),-11.2% (inactive)
18,Cc1ccc(C)c(N2CCN(S(=O)(=O)c3ccc4c(c3)CCN4C(=O)CCC(=O)O)CC2)c1,-3.45% (inactive)
19,O=C(N1CCOCC1)N1CCN(S(=O)(=O)c2ccc(Cl)cc2)C1,-7.57% (inactive)
20,COc1ccc(/C=N/N=C/c2ccc(OC)c(OC)c2)cc1OC,9.12% (inactive)
21,COc1ccc(/C=C\C(=O)NCc2ccc3c(c2)cc(C)n3C)cc1OC,-4.59% (inactive)
22,Cc1cc(C)c(S(=O)(=O)Nc2nnc(CC(C)C)s2)c(C)c1,6.39% (inactive)
23,CC1(C)CC(NS(=O)(=O)c2ccc(F)cc2)CC(C)(C)N1,-4.19% (inactive)
24,O=C(Nc1ccncc1)OCc1ccccc1,-5.3% (inactive)
25,CN(C)CC(C)(C)CNS(=O)(=O)c1ccc(OC(F)(F)F)cc1,4.61% (inactive)
26,COc1ccc(C(=O)N2CC(=O)Nc3ccccc32)cc1S(=O)(=O)N1CCCC1,15.1% (inactive)

row,Structure (SMILES),"activity change, negative = inhibition"
1,COc1ccc(NC(=O)COC(=O)/C=C/c2ccc(OC)c(S(=O)(=O)N3CCOCC3)c2)cc1,-2.68% (inactive)
2,O=C(O)[C@@H]1[C@H]2C[C@H]3c4[nH]c5ccccc5c4CCN3C[C@@H]2CC[C@@H]1O,-1.94% (inactive)
3,CCc1ccccc1N(CC(=O)NCc1ccco1)C(=O)c1snc(C(N)=O)c1N,0.513% (inactive)
4,CC(C)(C)C(=O)Nc1nnc(SCC(=O)Nc2ccc3c(c2)OCO3)s1,-4.9% (inactive)
5,COC(=O)c1ccc(CSc2nc3c(c(=O)n2-c2ccc(C)cc2)SCC3)o1,21.4% (inactive)
6,COc1ccc(-n2c(SCC(=O)Nc3ccc4c(c3)OCO4)nc3c(c2=O)SCC3)cc1,-8.49% (inactive)
7,O=C(CN1CCN(S(=O)(=O)c2ccc(F)cc2)CC1)Nc1cccc(C(F)(F)F)c1,40.9% (inactive)
8,Cc1cccc(C)c1NC(=O)CN(C)C(=O)c1ccc(-c2cccc(C(F)(F)F)c2)o1,-0.08% (inactive)
9,O=C(Cn1ccc(C(F)(F)F)n1)Nc1cccc(S(=O)(=O)N2CCCCC2)c1,6.67% (inactive)
10,Cc1ccc(-n2ccc(=O)c(C(=O)Nc3ccc(S(=O)(=O)N4CCOCC4)cc3)n2)cc1,-5.67% (inactive)
11,O=C(NCCc1cn2ccccc2n1)C1CCCCC1,-4.95% (inactive)
12,NC(=O)N/N=C/c1ccc(N2CCOCC2)s1,-23.2% (inactive)
13,Cc1ccc(CNC(=O)C(=O)NCC2OCCN2S(=O)(=O)c2ccc(Cl)cc2)cc1 (centres undefined),-9.64% (inactive)
14,CN(C)CCCC1(c2ccc(F)cc2)OCc2cc(C#N)ccc21 (centres undefined),-2.99% (inactive)
15,CC(=O)O[C@]1(C(C)=O)CC[C@H]2[C@@H]3C=C(C)C4=CC(=O)CC[C@@H]4[C@H]3CC[C@@]21C,13.3% (inactive)
16,CC(C)Oc1ccc(C2CC(=O)NC2=O)cc1 (centres undefined),-6.47% (inactive)
17,COc1ccc(/C(CC2OC(=O)c3ccccc32)=N\NC(N)=O)cc1 (centres undefined),11.8% (inactive)
18,COc1cc(NC(=S)N2CCN(CCO)CC2)cc(OC)c1,-1.75% (inactive)
19,Cc1ccc(/C=N/NC(=O)c2cc(-c3ccccc3)nc3ccccc23)o1,-0.376% (inactive)
20,COC(=O)c1[nH]c2cccc(C)c2c1NC(=O)CN1CCCc2ccccc21,-10.2% (inactive)
21,CCCCOc1ccc2c(c1)/C(=C(\C(Cl)=C(Cl)Cl)[N+](=O)[O-])N2,-10.4% (inactive)
22,COCCNC(=O)C(=O)NCC1OCCN1C(=O)c1ccc(Cl)cc1 (centres undefined),-6.53% (inactive)
23,COCCCn1cnnc1SCC(=O)Nc1ccc(S(=O)(=O)N2CCCC2)cc1,-5% (inactive)
24,CNc1ccc(Br)cc(C(=O)/C=C/c2cccc(OC)c2)c1=O,7.05% (inactive)
25,CN(CCNC(=O)C1CCN(S(=O)(=O)N2CCOCC2)CC1)CCc1ccccc1,5.33% (inactive)
26,Cn1cccc1/C=N/n1c(-c2ccc(Cl)cc2Cl)n[nH]c1=S,-16.1% (inactive)
